Here are results for 5 molecules from PubChem BioAssay.

Assay [1] deals with Albumin (Bos taurus) (UniProt P02769). In words: bovine serum albumin binders on microarray, profiling panel, artefact control for SMM control protein annotation, biochemical, small-molecule microarray, Alexa647 label, 635/667 nm fluorescence (AID 1118).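 Also: score merges 667 nm emission intensity and signal-to-noise per printed compound spot.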 The following applies: BSA-A647 binding, fluorescence 635 nm, higher = more signal.
Albumin (Bos taurus), sequence (P02769 whole entry, looked up): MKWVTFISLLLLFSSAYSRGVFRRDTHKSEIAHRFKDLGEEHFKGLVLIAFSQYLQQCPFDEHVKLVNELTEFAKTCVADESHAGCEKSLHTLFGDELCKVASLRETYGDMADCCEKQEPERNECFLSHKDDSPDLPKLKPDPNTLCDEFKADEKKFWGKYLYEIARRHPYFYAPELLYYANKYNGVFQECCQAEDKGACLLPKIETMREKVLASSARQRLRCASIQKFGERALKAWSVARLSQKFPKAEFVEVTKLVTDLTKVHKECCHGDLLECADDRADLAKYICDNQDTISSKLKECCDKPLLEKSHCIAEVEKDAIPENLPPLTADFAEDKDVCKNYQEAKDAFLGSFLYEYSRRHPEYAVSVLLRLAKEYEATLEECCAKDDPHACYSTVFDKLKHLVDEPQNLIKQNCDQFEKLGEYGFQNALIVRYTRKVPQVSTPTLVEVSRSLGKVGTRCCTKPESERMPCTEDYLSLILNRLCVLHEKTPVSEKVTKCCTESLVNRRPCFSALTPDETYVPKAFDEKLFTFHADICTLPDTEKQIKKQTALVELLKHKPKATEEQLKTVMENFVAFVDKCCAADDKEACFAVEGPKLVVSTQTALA
The nature of assay [2]: small-molecule microarray binders of probe aXIP, primary screen, biochemical, NeuroSMM set, 635/667 nm fluorescence (AID 1119).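 Also: probe is the protein aXip251-270 applied at 1 µg/mL to compound-printed slides; binding of probe to printed compounds measured as 667 nm fluorescence plus signal to noise.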 To be noted: higher = more signal, called active from +8 up or from −8 down.
A short description of assay [3]: small-molecule binders of probe aNOTCH3, primary screen, biochemical, small-molecule microarray, 635/667 nm fluorescence (AID 1120).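 Also: probe is a biotin-tagged antibody raised against NOTCH3 rather than NOTCH3 protein; score merges spot fluorescence near 667 nm with spot signal to noise.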 The following applies: higher = more signal.
Assay [4] is described as follows: small-molecule binders of probe aNOTCH2, primary screen, biochemical, small-molecule microarray, 635/667 nm fluorescence (AID 1121).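 Also: score merges feature fluorescence read at 667 nm with its signal to noise.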 The following applies: higher = more signal.
The target in assay [5] is Carbonic anhydrase 2 (Homo sapiens) (UniProt P00918). The assay is described as follows: CAII small-molecule binders, profiling panel, biochemical, small-molecule microarray, Alexa647-labelled CAII (AID 1122). To be noted: CAII-A647 binding fluorescence, higher = more signal.
Assay [6] in a line: COS7 lysate on small-molecule microarray, probe aHis, 635 nm (AID 1123).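 Also: z-score combines 667nm fluorescence intensity with signal-to-noise per printed compound spot.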 To be noted: COS7 cell lysate, fluorescence, higher = more signal.
Assay [7] in a line: compound binding in COS7 lysate, probe aLAP1, primary screen, cell lysate, small-molecule microarray (AID 1124).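 Also: lysate comes from COS7 cells expressing LAP1 and is applied at 0.3 µg/mL; score merges spot fluorescence near 667 nm with signal-to-noise over triplicate slides.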 The following applies: probe aLAP1, fluorescence, higher = more signal.
Assay [8] concerns Sam68 (KHDRBS1). The assay is described as follows: Sam68 small-molecule binders, primary screen, biochemical, small-molecule microarray, 635 nm fluorescence (AID 1125).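 Also: score merges 667 nm channel intensity with signal to noise over triplicate slides.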 The following applies: small-molecule microarray binding, higher = more signal.
For assay [9], the system named is Chordin-like protein 2 (CHRDL2). In words: CHRDL2 small-molecule binders, primary screen, biochemical, small-molecule microarray, 635 nm fluorescence (AID 1126).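 Also: printed compound slides probed with Chrdl2 protein at 4 µg/mL for 1 h at 4 C; score merges 667 nm emission intensity with signal to noise over three replicate slides.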 The following applies: small-molecule microarray binding, fluorescence 635 nm; higher = more signal.
Assay [10] deals with Concanavalin-A (Canavalia ensiformis) (UniProt P02866). In words: ConA small-molecule binders, primary screen, artefact control for SMM control protein annotation, biochemical, small-molecule microarray, Alexa647 label, 635 nm (AID 1127).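 Also: z combines 667 nm emission intensity with signal-to-noise across three replicate slides.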 To be noted: ConA-A647 binding fluorescence, higher = more signal.
Concanavalin-A (Canavalia ensiformis), sequence (P02866 whole entry, looked up): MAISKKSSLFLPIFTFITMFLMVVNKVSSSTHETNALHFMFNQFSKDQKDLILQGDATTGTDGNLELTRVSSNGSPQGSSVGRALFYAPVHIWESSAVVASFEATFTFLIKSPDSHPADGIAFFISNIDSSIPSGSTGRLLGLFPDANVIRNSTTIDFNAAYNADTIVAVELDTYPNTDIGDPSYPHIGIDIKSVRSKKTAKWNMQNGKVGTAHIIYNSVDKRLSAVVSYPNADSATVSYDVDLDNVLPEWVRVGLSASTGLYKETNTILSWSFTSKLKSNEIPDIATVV
A short description of assay [11]: anti-His antibody binders, primary screen, artefact control for SMM control protein annotation, biochemical, small-molecule microarray, 635 nm fluorescence (AID 1128).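 Also: score merges feature fluorescence with signal-to-noise for each printed compound spot.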 To be noted: anti-His Alexa647 antibody binding, higher = more signal.
The subject of assay [12] is Human papillomavirus type 1a E7 protein (residues 1-88). In words: HPV1a E7 small-molecule binders, primary screen, biochemical, small-molecule microarray, residues 1-88, 635 nm (AID 1129). The following applies: small-molecule microarray binding, fluorescence 635 nm; higher = more signal.
Assay [13] deals with Focal adhesion kinase 1 (Homo sapiens) (UniProt Q05397). In words: small-molecule microarray binders of FAK, primary screen, biochemical, 635/667 nm fluorescence, BSA, DTT (AID 1130).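 Also: composite of spot emission at 667 nm and signal to noise over triplicate slides.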 To be noted: PTK2 binding, 635 nm fluorescence, higher = more signal.
Focal adhesion kinase 1 (Homo sapiens), sequence (Q05397 whole entry, looked up): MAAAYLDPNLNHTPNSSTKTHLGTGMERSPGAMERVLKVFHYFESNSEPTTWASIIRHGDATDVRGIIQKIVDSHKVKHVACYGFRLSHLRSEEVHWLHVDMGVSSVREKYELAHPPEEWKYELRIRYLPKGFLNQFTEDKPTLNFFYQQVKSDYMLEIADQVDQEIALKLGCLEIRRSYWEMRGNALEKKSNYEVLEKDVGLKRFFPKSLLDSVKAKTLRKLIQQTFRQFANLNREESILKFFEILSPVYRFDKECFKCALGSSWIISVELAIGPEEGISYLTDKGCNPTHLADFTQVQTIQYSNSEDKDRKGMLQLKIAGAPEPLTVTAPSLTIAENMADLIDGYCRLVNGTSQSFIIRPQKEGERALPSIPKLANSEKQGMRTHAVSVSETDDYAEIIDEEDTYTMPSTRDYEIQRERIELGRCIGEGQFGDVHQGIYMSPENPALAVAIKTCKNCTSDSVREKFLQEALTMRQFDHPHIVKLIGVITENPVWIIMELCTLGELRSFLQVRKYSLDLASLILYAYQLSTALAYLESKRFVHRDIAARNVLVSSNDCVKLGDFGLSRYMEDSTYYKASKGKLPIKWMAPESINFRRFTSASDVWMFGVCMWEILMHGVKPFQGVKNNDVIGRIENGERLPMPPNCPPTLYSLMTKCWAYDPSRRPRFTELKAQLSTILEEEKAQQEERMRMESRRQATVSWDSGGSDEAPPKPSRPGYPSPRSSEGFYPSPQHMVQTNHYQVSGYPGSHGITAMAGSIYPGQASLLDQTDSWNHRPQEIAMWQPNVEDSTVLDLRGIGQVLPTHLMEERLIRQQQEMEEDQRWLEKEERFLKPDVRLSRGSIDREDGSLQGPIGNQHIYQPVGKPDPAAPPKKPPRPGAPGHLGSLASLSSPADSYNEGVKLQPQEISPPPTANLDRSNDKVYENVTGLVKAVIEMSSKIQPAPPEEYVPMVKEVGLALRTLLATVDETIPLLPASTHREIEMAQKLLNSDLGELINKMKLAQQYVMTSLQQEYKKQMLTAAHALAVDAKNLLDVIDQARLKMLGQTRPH
Assay [14] has as its system Fibrinogen (Alexa647-labelled). The assay is described as follows: fibrinogen binders on compound microarrays, profiling panel, artefact control for SMM control-protein annotation, biochemical, small-molecule microarray, 635/667 nm fluorescence (AID 1131).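 Also: z-score merges 667 nm fluorescence with per-spot signal-to-noise over triplicate slides.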 To be noted: fibrinogen-A647 binding fluorescence, higher = more signal.
Assay [15] has as its target Follistatin (Homo sapiens) (UniProt P19883). The assay is described as follows: follistatin binders on small-molecule microarrays, primary screen, biochemical, small-molecule microarray, 635/667 nm fluorescence (AID 1132). To be noted: FST binding, 635 nm fluorescence, higher = more signal.
For assay [16], the target named is Fibroblast growth factor 2 (Homo sapiens) (UniProt P09038). In words: FGF2 binders on small-molecule microarrays, primary screen, biochemical, small-molecule microarray, 635/667 nm fluorescence (AID 1133). The following applies: small-molecule microarray binding, FGF2, fluorescence 635/667; higher = more signal.
Fibroblast growth factor 2 (Homo sapiens), sequence (P09038 whole entry, looked up): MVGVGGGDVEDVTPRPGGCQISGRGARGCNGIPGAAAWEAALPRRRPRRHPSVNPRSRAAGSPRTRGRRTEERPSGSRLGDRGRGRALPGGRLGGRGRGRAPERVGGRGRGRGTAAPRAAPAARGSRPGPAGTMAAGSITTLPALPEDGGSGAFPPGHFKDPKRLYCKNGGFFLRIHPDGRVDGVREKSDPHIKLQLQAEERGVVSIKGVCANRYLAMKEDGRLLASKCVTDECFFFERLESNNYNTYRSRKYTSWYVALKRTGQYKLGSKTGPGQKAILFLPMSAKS
The nature of assay [17]: mitochondrial membrane potential change in A549 cells, profiling panel, cell-based, JC-1 fluorescence, basal, 24 h, 100 nL (AID 1138).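 Also: A549 lung adenocarcinoma cells under basal conditions with no added stimulus; test concentration not given here.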 The following applies: higher = more signal.
Assay [18] has as its system Lefty1. In words: Lefty1 binders on small-molecule microarrays, primary screen, biochemical, small-molecule microarray, 635/667 nm fluorescence (AID 1139). To be noted: small-molecule microarray binding, fluorescence 635/667; higher = more signal.
The test system of assay [19] is wheat germ agglutinin (Triticum aestivum), Alexa647-labelled. In words: wheat germ agglutinin binders on compound microarrays, profiling panel, artefact control for SMM control-protein annotation, biochemical, small-molecule microarray, 635/667 nm fluorescence (AID 1140).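 Also: score merges 667 nm feature emission with signal to noise over triplicate slides.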 To be noted: WGA-A647 binding, 635 nm fluorescence, higher = more signal.
In assay [20] the target is Luciferin 4-monooxygenase (Photinus pyralis) (UniProt P08659). The assay is described as follows: firefly luciferase enzyme inhibitors, primary screen, biochemical, luminescence, purified enzyme, 2006 set (AID 1141).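 Also: cell-free assay with purified firefly luciferase at 100 ng per well in PBS; test concentration not given here.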 The following applies: SteadyGlo luminescence, 30 min, higher = more signal, called active from +8 up or from −8 down.
Luciferin 4-monooxygenase (Photinus pyralis), sequence (P08659 whole entry, looked up): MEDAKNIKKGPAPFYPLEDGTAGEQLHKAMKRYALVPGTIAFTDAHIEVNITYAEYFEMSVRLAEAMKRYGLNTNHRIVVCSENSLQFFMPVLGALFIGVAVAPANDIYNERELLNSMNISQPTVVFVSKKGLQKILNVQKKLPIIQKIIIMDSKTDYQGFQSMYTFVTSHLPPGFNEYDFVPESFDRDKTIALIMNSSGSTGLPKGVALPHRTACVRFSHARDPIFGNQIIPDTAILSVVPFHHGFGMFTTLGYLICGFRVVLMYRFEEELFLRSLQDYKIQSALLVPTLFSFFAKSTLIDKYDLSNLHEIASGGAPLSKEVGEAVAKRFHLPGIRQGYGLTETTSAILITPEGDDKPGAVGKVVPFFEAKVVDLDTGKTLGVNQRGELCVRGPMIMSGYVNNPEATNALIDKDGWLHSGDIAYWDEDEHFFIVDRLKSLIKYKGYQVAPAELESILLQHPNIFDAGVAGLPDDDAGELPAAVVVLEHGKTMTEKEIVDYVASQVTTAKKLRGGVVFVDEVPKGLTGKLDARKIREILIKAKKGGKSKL

The source made the active and inactive calls.

Follistatin (Homo sapiens), sequence (P19883 whole entry, looked up): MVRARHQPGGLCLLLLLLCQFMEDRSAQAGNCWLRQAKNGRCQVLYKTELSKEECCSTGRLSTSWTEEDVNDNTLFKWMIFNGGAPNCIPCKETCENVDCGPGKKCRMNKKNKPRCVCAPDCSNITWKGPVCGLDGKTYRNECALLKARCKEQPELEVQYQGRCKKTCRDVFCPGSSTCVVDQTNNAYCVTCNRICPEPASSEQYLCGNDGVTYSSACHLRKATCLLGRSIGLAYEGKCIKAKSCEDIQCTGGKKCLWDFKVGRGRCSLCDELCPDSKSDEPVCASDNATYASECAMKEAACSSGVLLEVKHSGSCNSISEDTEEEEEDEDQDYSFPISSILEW

Turning to `CC(C)(C)N1C(=O)[C@H]2[C@H]3[C@H](O)[C@H](O)CC(=NOCc4ccccc4)[C@@H]3CC[C@H]2C1=O`, the composite z-score in assay [1] was 0.8; in assay [3] it was 0.111; in [4], -0.131; in assay [5] it was 0.675; in [6] it was 0.384; in assay [7], 0.532. Besides, the composite z-score in assay [8] was 1.17; in [9], 0.831; in assay [10], 0.694; in [11], 0.94; in assay [12] it was 0.808; in [13], -0.0913. The composite z-score in assay [14] was determined as 0.921; in assay [15], 0.785; in assay [16] it was 0.742; in [18], 0.744; in [19], 0.441. The composite Z-score in assay [2] is 0.588 (inactive). In addition, the z-score in assay [17] was 0.0533; in assay [20], -1 (inactive).
In the case of `COc1ccc(OC[C@H]2Cc3c(-c4ccccc4)nc4c(c3CO2)CN(CCOc2ccccc2)CC4)cc1`, the composite z-score was 0.445 in [1]; 0.0562 in [3]; -0.108 in assay [4]; 0.234 in assay [5]; 0.678 in [6]; 0.379 in assay [7]. Also, the composite z-score is 1.07 in [8]; 0.419 in assay [9]; 1.08 in assay [10]; 1.78 in assay [11]; 0.928 in assay [12]; 0.169 in assay [13]. Moreover, the composite z-score came to 0.811 in assay [14]; 0.923 in [15]; 0.596 in [16]; 1.25 in [18]; 0.387 in [19]. In addition, in assay [2], the composite Z-score is 0.812 (inactive). Besides, the z-score in assay [17] was 0.774; in [20] it was -0.356 (inactive).
Turning to `COC(=O)CC=C[C@H](C)[C@H](CO)NS(=O)(=O)c1ccc(C)cc1`, the composite z-score in assay [1] was -0.333; in assay [3], 0.0522; in assay [4], -0.13; in assay [5], 0.131; in [6], -0.0961; in assay [7], 0.121. Also, the composite z-score in [8] is 0.217; in [9], 0.91; in [10], 0.579; in assay [11], 0.422; in assay [12], 0.447; in [13] it was 0.265. The composite z-score in [14] is 0.466; in assay [15], 0.525; in assay [16], 0.621; in assay [18], 0.701; in [19], -0.037. Besides, the composite Z-score in assay [2] was 0.755 (inactive). Further, the z-score in [17] was -0.655; in assay [20], -0.54 (inactive).
As for `CC(C)(C)N1C(=O)[C@H]2[C@H]3[C@H](O)[C@H](O)CC(=NO[C@@H]4O[C@H](CO)[C@@H](O)[C@H](O)[C@H]4O)[C@@H]3CC[C@H]2C1=O`, the composite z-score is -0.524 in assay [1]; -0.059 in [3]; -0.154 in [4]; 0.361 in [5]; 0.741 in assay [6]; 0.649 in assay [7]. Besides, the composite z-score was found to be 1.24 in [8]; 1.07 in assay [9]; 0.0237 in assay [10]; 1.14 in assay [11]; 1.08 in assay [12]; 1.04 in assay [13]. Further, the composite z-score in [14] amounted to 0.747; in assay [15] it was 1.09; in assay [16] it was 0.762; in assay [18], 1.13; in [19] it was 0.398. Further, the composite Z-score in assay [2] was 0.406 (inactive). Also, the values for the z-score in assay [17] and in [20] were -0.0208 and 0.0997 (inactive), respectively.
In the case of `C=CCOC(=O)[C@H]1[C@@H]2C(=O)O[C@@H](c3ccccc3)[C@@H](c3ccccc3)N2[C@@H](c2ccc(OCCOC(=O)[C@H]3C[C@H]4C(=O)N5CCC[C@H]5C(=O)N4[C@H]3c3cccc(OCCO)c3)cc2)[C@]12C(=O)Nc1ccc(I)cc12`, the composite z-score in assay [1] came to 0.898; in assay [3], 1.36; in assay [4] it was 0.554; in assay [5], 0.879; in assay [6], 3.06; in assay [7], 1.25. Moreover, the composite z-score was 1.29 in [8]; 1.24 in assay [9]; 1.23 in [10]; 3.59 in [11]; 1.25 in assay [12]; -0.259 in assay [13]. The composite z-score in [14] came to 0.97; in assay [15] it was 1.46; in assay [16], 1.68; in assay [18] it was 1.37; in [19], 1.5. In addition, in [2], the composite Z-score is 1.9 (inactive). For the same molecule, the z-score was 0.445 in assay [17] and 0.108 (inactive) in [20].
